{"source": "paper PMC7819943", "about": "“Rice protein-binding microarrays: a tool to detect cis-acting elements near promoter regions in rice”", "note": "Over roughly 35,000 sequences, “fluorescence intensity (a.u.)” has its median near 10,000; the highest 2% begin near 52,000. The list comes from a sample in which the highest values are over-represented; it also holds similar and randomly drawn sequences."}
{"target": "T1, OsWOX13 (Oryza sativa, UniProt Q5QMM3 1-267)", "T1 sequence": "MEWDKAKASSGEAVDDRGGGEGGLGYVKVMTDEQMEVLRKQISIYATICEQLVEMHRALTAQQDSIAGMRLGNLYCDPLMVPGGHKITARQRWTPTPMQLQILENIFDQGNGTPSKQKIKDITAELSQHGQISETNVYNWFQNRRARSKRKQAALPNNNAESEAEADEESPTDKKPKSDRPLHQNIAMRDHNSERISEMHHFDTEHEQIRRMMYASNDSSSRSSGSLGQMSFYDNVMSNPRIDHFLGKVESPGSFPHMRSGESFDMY", "test": "protein-binding microarray (RPBM); PBS, 2% BSA, 51.3 ng/ul salmon testes DNA, 50 uM zinc acetate, 200 nM TF, 25 C, 1 h; high values mean tight binding", "conditions": "protein: recombinant; tags: N-terminal polyhistidine and DsRed monomer fusion (pET32a); label: CyDye5-dUTP incorporated in the synthesized complementary strand; 3' TTTTT single-stranded linker to array surface; dsDNA, one strand shown", "in_short": "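Binding signal is reported as fluorescence intensity per feature (arbitrary units) from an Axon 4000B scanner. Incubation used 200 nM of each Ni–NTA-purified, N-terminally polyhistidine- and DsRed-fused transcription factor from E. coli BL21-CodonPlus on a double-stranded custom Agilent array for 1 h at 25 °C, with 50 µM zinc acetate in the buffer, followed by washing.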"}
{"sequence": "ATTACGTAATTAATTAAAATACAAATTTCAGCATCCTTACCGGAGTCACCTAGTGCAG", "binding signal": "42300 fluorescence intensity (a.u.)"}
{"sequence": "AGCCTAATTAATCCGTCATCAGCAAATGTTTATTGTAGCACGGAGTCACCTAGTGCAG", "binding signal": "29700 fluorescence intensity (a.u.)"}
{"sequence": "CACATGTGATTGGGCCTCGAGCCTCAGCGTGCGTGCGCCCCGGAGTCACCTAGTGCAG", "binding signal": "20400 fluorescence intensity (a.u.)"}
{"sequence": "CATTGATTGGCCAGCCGAGGTCTAGCCTCAACCTAGCGTGCGGAGTCACCTAGTGCAG", "binding signal": "54800 fluorescence intensity (a.u.)"}
{"sequence": "CTCCCGTGCAGTTGCCAGTTGATTGGTTCAGCGTGGCTGCCGGAGTCACCTAGTGCAG", "binding signal": "9720 fluorescence intensity (a.u.)"}
{"sequence": "ACTTCTATAATATATGTAAATTACCTTTTGGCTTTGCTGACGGAGTCACCTAGTGCAG", "binding signal": "4500 fluorescence intensity (a.u.)"}
{"sequence": "TATAGATTAGAGAATTAGTGGAGAACAAAATATAATAAAGCGGAGTCACCTAGTGCAG", "binding signal": "5050 fluorescence intensity (a.u.)"}
{"sequence": "TTTTAGGATGATTTAATTGTAAATTTAAAATTAAAATGGTCGGAGTCACCTAGTGCAG", "binding signal": "35400 fluorescence intensity (a.u.)"}
{"sequence": "TTAACAATATTTTAATGATTGCTCTTGTGCTTAGAAAATTCGGAGTCACCTAGTGCAG", "binding signal": "5300 fluorescence intensity (a.u.)"}
{"sequence": "TGCTTTTCATGTTTATTGATTTAGGCGCACCTGTTCTGTTCGGAGTCACCTAGTGCAG", "binding signal": "3190 fluorescence intensity (a.u.)"}
{"sequence": "TTAAAATTGATTTTAGGGGATTTTCATCTGAGCTTATGTTCGGAGTCACCTAGTGCAG", "binding signal": "55800 fluorescence intensity (a.u.)"}
{"sequence": "AAAATTTAAATTTTCAGGCTTAAATTTGAAATTGATTTTACGGAGTCACCTAGTGCAG", "binding signal": "7780 fluorescence intensity (a.u.)"}
{"sequence": "CAGAATGATTGTGCTTAATTGTAAAATTGATTTTAGGATTCGGAGTCACCTAGTGCAG", "binding signal": "61100 fluorescence intensity (a.u.)"}
{"sequence": "ACACAGCTAATTAGCTCTATGACTAAATGAATAAAATGACCGGAGTCACCTAGTGCAG", "binding signal": "25800 fluorescence intensity (a.u.)"}
{"sequence": "TCGTCAGGTTAATCAAGGGAGGATTGAACGAGATTTCGTGCGGAGTCACCTAGTGCAG", "binding signal": "5920 fluorescence intensity (a.u.)"}
{"sequence": "TGATCTAATCAATGACAGCGACTTGGTTCCATGTTCTTCCCGGAGTCACCTAGTGCAG", "binding signal": "12300 fluorescence intensity (a.u.)"}
{"sequence": "TATTCAATAACTAAATTAATGCCTGATTTACGTTGTTCGTCGGAGTCACCTAGTGCAG", "binding signal": "17400 fluorescence intensity (a.u.)"}
{"sequence": "TCTTAATTTCTATCAATAATTTAATTTAGCATATAATAACCGGAGTCACCTAGTGCAG", "binding signal": "31300 fluorescence intensity (a.u.)"}
{"sequence": "ATTGATGATTTAATGAAACTAATTTGATATTGTAGATGTTCGGAGTCACCTAGTGCAG", "binding signal": "48300 fluorescence intensity (a.u.)"}
{"sequence": "CCACTAACAGTCTAACAACATGATAAGGCCTCCGCAACCACGGAGTCACCTAGTGCAG", "binding signal": "3920 fluorescence intensity (a.u.)"}
{"sequence": "GATATGATATTGACACATGATATGTAATTATATATAGAGCCGGAGTCACCTAGTGCAG", "binding signal": "11400 fluorescence intensity (a.u.)"}
{"sequence": "AACTAAAATTACATATGTAAATTTAGTTGATATGACATGTCGGAGTCACCTAGTGCAG", "binding signal": "24600 fluorescence intensity (a.u.)"}
{"sequence": "AGCCTAATTACGTCATGATTTGACAATGTAATGATACCGTCGGAGTCACCTAGTGCAG", "binding signal": "53500 fluorescence intensity (a.u.)"}
{"sequence": "GAGCCTAATTACGCCATGATTTGACAATGTGGTGCTACAGCGGAGTCACCTAGTGCAG", "binding signal": "39300 fluorescence intensity (a.u.)"}
{"sequence": "TTGAGCCTAATTACGCCATGATTTGACAATGTGATGCTACCGGAGTCACCTAGTGCAG", "binding signal": "40200 fluorescence intensity (a.u.)"}
{"sequence": "TGTATGCGATTTGATTAAACTTTTAAAATGTTGATTATTACGGAGTCACCTAGTGCAG", "binding signal": "4680 fluorescence intensity (a.u.)"}
{"sequence": "AGCCTAATTACGCCATGATTTGACAATGTGGTGCTACAGTCGGAGTCACCTAGTGCAG", "binding signal": "58300 fluorescence intensity (a.u.)"}
{"sequence": "ATTTGATTGACGAGGTATAGTAAAATGCGTCAACTTATGTCGGAGTCACCTAGTGCAG", "binding signal": "63200 fluorescence intensity (a.u.)"}
{"sequence": "GCCTAATTACGCCATGATTTGATAATGTGGTGCTACAGTACGGAGTCACCTAGTGCAG", "binding signal": "41800 fluorescence intensity (a.u.)"}
{"sequence": "CTAATTACGTCATGATTTGACAATGTGGTGTGGTGCTACACGGAGTCACCTAGTGCAG", "binding signal": "37500 fluorescence intensity (a.u.)"}
{"sequence": "TGTAAATATATTATGATTGTAGTATAACTTATATAGTATTCGGAGTCACCTAGTGCAG", "binding signal": "10900 fluorescence intensity (a.u.)"}
{"sequence": "AAAATTGATATGTAATTATGACACACTTACGTCGGATATGCGGAGTCACCTAGTGCAG", "binding signal": "64500 fluorescence intensity (a.u.)"}
{"sequence": "CCTGACATCTCTCAATCGGACGGTGGATACCACCTCACCGCGGAGTCACCTAGTGCAG", "binding signal": "3620 fluorescence intensity (a.u.)"}
{"sequence": "CGGTCATCAATCTCATCAGCTACATCCCAAAGGGGAATCACGGAGTCACCTAGTGCAG", "binding signal": "5580 fluorescence intensity (a.u.)"}
{"sequence": "ATTTGATTTAAAACCTCAGTTTTCGATTGAGAGAAAATATCGGAGTCACCTAGTGCAG", "binding signal": "4350 fluorescence intensity (a.u.)"}
{"sequence": "CTGTCAATCTGCATATATCTGTCTCTCTTACTCACTAACACGGAGTCACCTAGTGCAG", "binding signal": "8750 fluorescence intensity (a.u.)"}
{"sequence": "ACTCACGCGCAATTAGCTGGTTTTGATGGGTCAGGAGGAACGGAGTCACCTAGTGCAG", "binding signal": "5020 fluorescence intensity (a.u.)"}
{"sequence": "TGTAATTTAATTTTGCCTCCACATTTCCTGACTTTGGCCACGGAGTCACCTAGTGCAG", "binding signal": "45700 fluorescence intensity (a.u.)"}
{"sequence": "ACGCCATGATTTGACAATGTGATGCTACAGTAAACATTTGCGGAGTCACCTAGTGCAG", "binding signal": "23300 fluorescence intensity (a.u.)"}
{"sequence": "CCATGATTTGACAATGTGATGCTACAGTAAACATTTGCTACGGAGTCACCTAGTGCAG", "binding signal": "42800 fluorescence intensity (a.u.)"}
{"sequence": "ACGCCATGATTGACAATGTGATGCTACAGTAAACATTTGCCGGAGTCACCTAGTGCAG", "binding signal": "53900 fluorescence intensity (a.u.)"}
{"sequence": "CACCATAACTAATTAACAAGCCACCTATTTCCTCTTGACACGGAGTCACCTAGTGCAG", "binding signal": "10800 fluorescence intensity (a.u.)"}
{"sequence": "AGCCATGCATCAACACGTAATTAAGTACTAGTTGACAGTGCGGAGTCACCTAGTGCAG", "binding signal": "4190 fluorescence intensity (a.u.)"}
{"sequence": "GCTAATTAATCTATTATTGATTTAGATGTATCGACCAGTTCGGAGTCACCTAGTGCAG", "binding signal": "53500 fluorescence intensity (a.u.)"}
{"sequence": "CACATTCAGTTCTAGATTAATTTATTTTGGATGAATGTATCGGAGTCACCTAGTGCAG", "binding signal": "6060 fluorescence intensity (a.u.)"}
{"sequence": "CGGCTAATTAATTTATATTTCTATATGTATTGACCCTGTTCGGAGTCACCTAGTGCAG", "binding signal": "61100 fluorescence intensity (a.u.)"}
{"sequence": "TTGCTTTAACTAGCTGCTTAATTATATGTTCTTTGTATTTCGGAGTCACCTAGTGCAG", "binding signal": "5230 fluorescence intensity (a.u.)"}
{"sequence": "CCGAATTTCTATTATTTCTTAATTGTATTTCTATATGGACCGGAGTCACCTAGTGCAG", "binding signal": "7410 fluorescence intensity (a.u.)"}
{"sequence": "ATGTATTTAATTATAGATTTAATAAAATTAATCTAGTGTTCGGAGTCACCTAGTGCAG", "binding signal": "17500 fluorescence intensity (a.u.)"}
{"sequence": "AATCAATTATAACCATTTTCTATTTAATTACCTCACGCACCGGAGTCACCTAGTGCAG", "binding signal": "25700 fluorescence intensity (a.u.)"}
{"sequence": "ATATAACAGTTTATTCACAAATTATTTTCCGTTTGCAAATCGGAGTCACCTAGTGCAG", "binding signal": "6830 fluorescence intensity (a.u.)"}
{"sequence": "ATTGACAAGATAGATTGTTGCCCAATTTTCGAAGATGCTCCGGAGTCACCTAGTGCAG", "binding signal": "42000 fluorescence intensity (a.u.)"}
{"sequence": "AATATTGATGCTTAAATTTCTTTCGAAGATCCTATGGAAGCGGAGTCACCTAGTGCAG", "binding signal": "3840 fluorescence intensity (a.u.)"}
{"sequence": "ATAAATTGATGCCCAATTTTCGAAGATGCTCATAGGGGTGCGGAGTCACCTAGTGCAG", "binding signal": "52500 fluorescence intensity (a.u.)"}
